Source: PubChem BioAssay (NCI)
This is part of a sample that, as a whole, favours compounds with a hit. Of some 83,000 tested, about 20% had one in any assay.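 Percent growth is the endpoint: 0 to 100 indicates growth inhibition (40 means 60% inhibition), 0 means no net growth, and negative values indicate cell death.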 Active and inactive are the calls of the source. The calls were made as follows: active = growth percent below 10; inactive = the rest.

Key:
Assay in all cases: NCI-60 one-dose screen, 48 h (100 = growth as untreated, 0 = no growth, -100 = all killed)
Conditions in all cases: 10 µM
[1] = system: 786-0 renal
[2] = system: SN12C renal
[3] = system: TK-10 renal
[4] = system: ACHN renal
[5] = system: CAKI-1 renal
[6] = system: A498 renal
[7] = system: RPMI-8226 leukemia
[8] = system: OVCAR-8 ovarian
[9] = system: OVCAR-5 ovarian
[10] = system: OVCAR-4 ovarian
[11] = system: SK-OV-3 ovarian
[12] = system: OVCAR-3 ovarian
[13] = system: NCI/ADR-RES ovarian
[14] = system: T-47D breast
[15] = system: BT-549 breast
[16] = system: MDA-MB-435 melanoma
[17] = system: MCF7 breast
[18] = system: HCT-116 colon
[19] = system: HCC-2998 colon
[20] = system: KM12 colon

Measured: growth

Cc1ccc2[nH]c(=S)n(-c3ccc(F)cc3)c(=O)c2c1
inactive: [1] 91.4% | [2] 92.2% | [3] 102% | [4] 101% | [5] 97.3% | [6] 98.3% | [7] 91.5% | [8] 103% | [9] 106% | [10] 104% | [11] 122% | [12] 114% | [13] 103% | [14] 93.5% | [15] 93.7% | [16] 104% | [17] 95% | [18] 96.3% | [19] 111% | [20] 103%

O=C(/C=C/c1ccco1)c1nc2ccccc2n1Cc1ccc(F)cc1
inactive: [1] 67.6% | [2] 79.2% | [3] 92.1% | [4] 79.1% | [5] 57.6% | [6] 93.4% | [7] 25.2% | [8] 70.1% | [9] 89.4% | [10] 48% | [11] 85.5% | [12] 46.3% | [13] 72.5% | [14] 18% | [15] 59.7% | [16] 77% | [18] 59.3% | [19] 57% | [20] 50.8%
active: [17] 8.93%

CCOC(=O)C1=C(Nc2ccccc2)C(=O)OC12C(=O)Nc1ccccc12 (stereo not given)
inactive: [1] 108% | [2] 110% | [3] 137% | [4] 107% | [5] 82.6% | [6] 120% | [7] 104% | [8] 105% | [9] 103% | [10] 107% | [11] 104% | [12] 104% | [13] 107% | [14] 110% | [15] 103% | [16] 108% | [17] 95.6% | [18] 109% | [19] 115% | [20] 105%
